Measurements from PubChem BioAssay AID1478 (National Center for Advancing Translational Sciences (NCATS), 2009).
Out of some 200,000 compounds screened, about 860 (0.43%) were called active. The entries come from a sample that favours actives as a whole. Unmarked numbers belong to inactive results. Calls come from the whole dose curve; as a rule, active = well fitted inhibition curve with a large enough effect; inconclusive = small, poorly fitted or top-dose-only effect; inactive = flat fitted curve, though single readings scatter.

target: Cruzipain (Trypanosoma cruzi) (UniProt P25779); experiment: qHTS Assay for Promiscuous and Specific Inhibitors of Cruzain (with detergent); conditions: purified cruzain, Z-FR-AMC fluorescence, 0.01% Triton; note: nearly all actives have a fitted effect of over 40% in size
Procedure: Cruzain (3.4.22.51) is a cysteine protease from the tropical parasite Trypanosoma cruzi. Dual qHTS experiment was performed against the NCGC compound collection in order to 1) identify novel inhibitors of the enzyme and 2) profile the compound collection for promiscuous inhibitors operating via colloidal aggregation (by performing detergent-free and detergent-containing comparison screens). Cruzain was assayed by the use of fluorogenic coumarin-based substrate Z-FR-AMC: proteolytic cleavage releases AMC, whose fluorescence is measured at 360 nm excitation and 450 nm emission. Purified cruzain was supplied by the labs of Prof. James McKerrow and Brian Shoichet, UC San Francisco.
This assay had 0.01% Triton X-100 concentration. See also releated assay "qHTS Assay for Promiscuous and Specific Inhibitors of Cruzain (without detergent)" with 0.00005% Triton X-100.
See following references for additional details:
Assay Provider: Shoichet, Brian; University of California, San Fancisco
Screening Center PI: Austin, C.P.
Screening Center: NIH Chemical Genomics Center [NCGC]
Buffer: 100 mM Sodium Acetate, pH 5.5, 5 mM DTT, Triton X-100 concentration: 0.01%.
Buffer in columns 3 and 4 as negative control (no enzyme).
Substrate solution: 2 uM final concentration of Z-FR-AMC (catalog number I-1160, Bachem) dispensed throughout the plate.
Enzyme: 1.5 nM Cruzain final concentration in columns 1, 2, 5-48. Column 1 is neutral (100% activity). Column 2 contained titration of covalent inhibitor K11777, starting concentration 1 mM, then 1:2 dilution in duplicate).
Three uL of enzyme or buffer were dispensed to 1536-well Greiner black solid bottom plates. Compounds and controls (23 nL) were transferred via Kalypsys PinTool. The plates were incubated for 15 min at room temperature, and then 1 uL of substrate solution was added to start the reaction. The plates were immediately transferred to and read 4 times every 30 seconds for 2 min on ViewLux High-throughput CCD imager (Perkin-Elmer) using 360 nm excitation and 450 nm emission fluorescence protocol. The fluorescence intensity difference between the third and the first time points (time lapse of 60 seconds) was used to compute reaction progress.
Potency is the fitted concentration of half-maximal effect.

Chain of Cruzipain (Trypanosoma cruzi) (P25779 123-467 limits assumed): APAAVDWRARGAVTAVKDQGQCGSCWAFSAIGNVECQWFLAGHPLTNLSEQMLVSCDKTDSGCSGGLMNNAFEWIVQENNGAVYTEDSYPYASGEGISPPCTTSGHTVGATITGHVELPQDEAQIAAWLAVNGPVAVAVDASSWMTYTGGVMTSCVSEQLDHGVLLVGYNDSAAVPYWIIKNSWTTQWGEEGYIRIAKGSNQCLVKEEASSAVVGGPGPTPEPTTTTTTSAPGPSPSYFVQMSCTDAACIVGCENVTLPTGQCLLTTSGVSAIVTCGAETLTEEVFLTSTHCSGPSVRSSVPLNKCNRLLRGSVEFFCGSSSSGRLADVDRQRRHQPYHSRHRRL

In order of falling max response, negative = inhibition:
1. CCC(=O)NCCc1nc2ccccc2n1CC  4.89%
2. O=C(Nc1cc(C(F)(F)F)ccc1Cl)c1nc2ccccc2nc1N1CCCCC1  2.61%
3. CCOc1ccccc1NC(=O)CCn1cnnn1  2.1%
4. CCN(c1ncnc2c1cnn2-c1ccc(C)cc1)C1CCCCC1  1.62%
5. Cc1ccc(-c2c3c(=O)n(C)c(=O)n(C)c3cn2-c2ccccc2O)cc1  0.548%
6. CCOc1ccc(CNC(=O)c2cc(=O)[nH]c3ccc(S(=O)(=O)N4CCCCC4)cc23)cc1  0.425%
7. Cc1ccc(-n2ncc3c(NCCCn4ccnc4)ncnc32)cc1Cl  -0.0419%
8. CC(=O)N1CCCc2cc(S(=O)(=O)N3CCC(C(=O)NC4CCCCC4)CC3)ccc21  -0.0735%
9. Cc1ccc(CNS(=O)(=O)c2ccc(C(=O)N(C)C)s2)cc1  -0.386%
10. CCCCCn1c(=O)[nH]c2cc(C(=O)Nc3ccc(F)cc3)ccc2c1=O  -0.504%
11. CCOc1ccc(CNC(=O)c2cc(-c3ccc(Cl)s3)nc3ccccc23)cc1  -0.709%
12. CCCn1c(-c2ccc(F)cc2)nc2c(NCC3CCCN3CC)nc(C)nc21 (stereo not given)  -1.1%
13. CCCCCn1c(CCCNC(=O)c2ccccc2OC)nc2ccccc21  -1.13%
14. CCOC(=O)c1cccc(NC(=O)c2cc(CN3CCCC3)on2)c1  -1.68%
15. OCc1cnc(SCc2ccc(F)cc2)n1Cc1ccc(F)cc1  -1.84%
16. CCCCn1c(CCCNC(=O)CC)nc2ccccc21  -2.07%
17. COc1ccccc1NC(=O)C(=O)c1cc(C)n(-c2ccccc2F)c1C  -2.07%
18. Cc1ccccc1CNC(=O)C(=O)NCC(c1cccs1)S(=O)(=O)c1cccs1 (stereo not given)  -2.25%
19. COc1ccc(OC)c(CNC(=O)Cn2nc(C)c3c(C)n(-c4ccccc4)nc3c2=O)c1  -2.6%
20. CCOc1cccc(C(=O)Nc2nnc(S(=O)(=O)N(C)c3ccc(C)cc3)s2)c1  -2.64%
21. CC(=O)CCC(=O)c1ccc2ccccc2c1  -3%
22. Cc1ccc2nc(/C(C#N)=C/c3ccc(-c4ccc(C(=O)OC(C)C)cc4)o3)[nH]c2c1  -3.11%
23. Cc1cc(=O)c2cc(C(=O)Nc3cccc(C)c3C)ccc2[nH]1  -3.15%
24. CCOc1ccc(N2CC(C)Cn3c2nc2c3c(=O)n(Cc3c(F)cccc3Cl)c(=O)n2C)cc1 (stereo not given)  -3.27%
25. COc1ccc(-c2c3c(=O)n(C)c(=O)n(C)c3cn2-c2cccc(OC)c2)cc1  -3.29%
26. Cc1ccc(C)c(Cn2c(CCCNC(=O)C3CCCCC3)nc3ccccc32)c1  -3.31%
27. Fc1ccc(-c2nc(Nc3cccc(Cl)c3)nc3c2COc2ccccc2-3)cc1  -3.92%
28. Cc1cccc(NC(=O)CSc2ncc(-c3ccccc3)[nH]2)c1C  -4.22%
29. O=C(CC1N=C2c3ccccc3N=C(SCc3ccc(F)cc3)N2C1=O)NCc1cccs1 (stereo not given)  -4.42%
30. Cc1cc2c(cc3c(SCc4cccc(Cl)c4)nnc(C)n32)o1  -4.57%
31. COc1ccc(Cc2nc3ccc(C(=O)NCc4ccc(OC)cc4OC)cc3o2)cc1  -5.34%
32. CCc1ccccc1NC(=O)Cc1ccc(NC(=O)N2CCCCc3ccccc32)cc1  -5.61%
33. COC(=O)c1ccc(Cn2c(SCC(=O)N(C)c3ccccc3)nc3ccccc32)cc1  -5.82%
34. Fc1ccc2[nH]c3c(N4CCSCC4)ncnc3c2c1  -6.83%
35. COc1cc(OC)c(NC(=O)c2cnc(N3CCCC3)nc2C)cc1Cl  -6.84%
36. CC(=O)c1ccc2c(ccc3ccccc32)c1  -9.87%
37. COc1ccc(Cn2c(C(=O)O)c(CNCc3cccc(OC)c3)c3ccc(C)cc32)cc1  -10.4%
38. O=C(NCc1ccco1)c1cc(-c2cccnc2)nc2ccc(Cl)cc12  -13.8%
39. O=C(CSc1ncc(S(=O)(=O)c2ccc(Br)cc2)c(=O)[nH]1)Nc1ccc2c(c1)OCCO2  -23.7%

For CCCCCn1c(CCNC(=O)c2ccc(F)cc2)nc2ccccc21, the Potency was 4.47 µM (active).
For CCc1ccc(-c2cc(C(=O)NCc3ccco3)c3ccccc3n2)s1, the Potency was 22.4 µM (active).
In the case of C=CC(=O)c1ccc2ccccc2c1, the Potency is reported as 3.98 µM (active).
In the case of CCN1CCCC1CNc1ncnc2c1[nH]c1ccc(F)cc12 (stereo not given), the Potency is reported as 25.1 µM (active).
With Cc1ccc(-c2c3c(=O)n(C)c(=O)n(C)c3cn2-n2cnnc2)cc1 the Potency was 10 µM (active).
CCOc1ccccc1NC(=O)CSc1ncc(S(=O)(=O)c2ccc(C(C)(C)C)cc2)c(=O)[nH]1 was tested, and the Potency was 28.2 µM (active).
